# Source: PubChem BioAssay
# CRFR2-BP ag: agonists of human CRF-binding protein/CRF-R2 receptor complex. HEK293 CRF-R2/CRF-BP, calcium dye fluorescence (FLIPR); percent of saturating CRF peptide response. activation, % at 13.2 µM. actives 0.46% (n = 350,000). AID 588473;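 active = activation of at least 50%, plus an integration ratio under a set limit after plate pattern correction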;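 also: plate controls were neutral control wells without compound for no effect and CRF at EC100 for full effect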
# CRFBP-R2 block: blocks CRF-induced signaling of the CRF-BP/CRF-R2 complex; actives 0.59% (n = 350,000); HEK293 CRF-R2/CRF-BP, CRF-induced calcium fluorescence; inhibition, % at 11.8 µM;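 active = inhibition of the ligand-induced calcium signal above about 50% at the single tested concentration, limit read from the data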
# Cardiac RTF inh: cardiac RTF calcium desensitization | P19429+P45379 | IANBD-labeled cardiac RTF, Ca2+ fluorescence | actives 0.12% (n = 340,000) | inhibition, % at 7.15 µM;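 active = inhibition above the mean inhibition of all tested compounds plus 3 SD, cut at about 17% in these data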;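 also: assay run at fixed EC70 calcium of 1.6 mM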
# RTF Ca sens act: cardiac RTF calcium sensitization. P19429+P45379. IANBD-labeled TnC RTF fluorescence at EC20 calcium; 0% EC20 calcium, 100% full calcium. activation, % at 7.2 µM. actives 0.24% (n = 340,000). AID 493008;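 active = activation above the mean over all tested compounds plus 3 SD, cut at about 30% in these data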;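 also: rise in fluorescence read as greater calcium sensitivity of cardiac thin filaments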
# Myeloid diff MLP: myeloid differentiation induction | ER-HoxA9 myeloid progenitors, lysozyme-GFP differentiation, flow cytometry | calls only at 10 µM | actives 1% (n = 360,000) | AID 624256;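 active = normalized GFP-positive differentiation at or above the plate's own cutoff, the solvent-only control mean plus 3 SD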;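 also: cells exposed to compound for four days before flow analysis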
# * = called active by the depositor; i = inactive; ? = inconclusive; . = no result shown; + = active, no number. Only some compounds are listed: those with a hit (about 2.2% of all), similar ones and a draw of the others.
SMILES,CRFR2-BP ag,CRFBP-R2 block,Cardiac RTF inh,RTF Ca sens act,Myeloid diff MLP
CCN(CC)c1ccc(/C=C(/C#N)C(=O)NC(C)C)o1,40,-27,-81,72*,i
CCSc1nnc2ccc(-c3ccc(OC)c(OC)c3)nn12,0,-2,-1,0,+
Cc1ccc(C(=O)Nc2cccc(NC(=O)c3ccc(C)o3)n2)o1,-1,-4,-2,2,i
COc1ccc(OC)c(/C=N/N(C)c2ccccc2)c1,-2,-5,1,-7,i
COc1ccc(Cc2nnc(NC(=O)CSc3ccccc3)s2)cc1OC,1,-67,-1,3,i
NC(=O)C1CCN(C(=O)c2cc(-c3ccc(Cl)s3)nc3ccccc23)CC1,4,1,-2,-4,i
O=S(=O)(O)c1ccc2c(c1)C(C(Cl)(Cl)Cl)OC(C(Cl)(Cl)Cl)O2 (stereo not drawn),1,13,8,-1,i
O=C1CCCC2=C1C(c1ccc(O)c(Br)c1)C1=C(CCCC1=O)N2c1ccccc1,0,-25,1,-1,+
NC(=O)C1=C[C@@H](c2csc3ccccc23)C[C@@H](OCCCCO)O1,0,3,-8,-5,+
Cc1cc(C)c(C)c(S(=O)(=O)NCCN2CCOCC2)c1C,0,-2,-1,2,i
CCCCNC(=O)/C=C/c1ccc(S(=O)(=O)Nc2ccc(OC)cc2)cc1,0,-40,-23,0,i
Cc1cc(C)n(C(=O)CCNC(=O)c2ccccc2Br)n1,0,18,-3,0,i
CCOc1ccc(OCCC(=O)NNC(=O)c2cc(OC)c(OC)c(OC)c2)cc1,-1,4,-11,-9,i
CCN(CC)c1ccc(/C=N/N(c2ccccc2)c2ccccc2)c(O)c1,1,-30,1,10,i
O=C(c1ccccc1)c1nc2ccccc2[nH]c1=O,-1,67*,2,-1,i
CCOc1ccc2nc3cc(NCc4ccc(OC)cc4)ccc3c(N)c2c1,43,-2,-81,76*,+
Cc1cc(C)c(C#N)c(Sc2nc(C)c([N+](=O)[O-])c(C)c2C#N)n1,.,.,.,.,+
CCOC(=O)c1c(-c2ccc(Cl)cc2)csc1NC(=O)CNCc1ccco1,-1,16,-5,-3,i
CCOC(=O)N1C(=O)C2(CCCCC2)N(c2ccccc2Cl)C1=S,-1,-11,-1,-3,i
N#C/C(=C(/O)COC(=O)COc1cccc(Br)c1)c1nc2ccccc2[nH]1,4,100*,-4,4,i
Cc1ccc(Cl)cc1N1CCN(C(=O)Cc2c(C(=O)O)[nH]c3ccccc23)CC1,-2,58*,-4,-1,i
Cc1ccccc1CSCC1Nc2ccc(C(=O)NCCc3ccccc3)cc2NC1=O (stereo not drawn),5,-18,.,.,+
CC1CCCC(C)N1C(=O)c1cc(-c2ccco2)on1 (stereo not drawn),0,7,-1,0,+
COc1cc(/C=C/c2nc3ccccc3s2)cc(OC)c1O,1,-12,-2,9,+
COc1ccccc1Nc1ccc(S(=O)(=O)N2CCCCC2)cc1[N+](=O)[O-],-2,51*,12,-1,i
SMILES,CRFR2-BP ag,CRFBP-R2 block,Cardiac RTF inh,RTF Ca sens act,Myeloid diff MLP
Cc1c(C(c2ccccc2O)c2c(C)n(C)n(-c3ccccc3)c2=O)c(=O)n(-c2ccccc2)n1C,2,-7,-3,5,+
OCC(O)C1OC(c2ccco2)OC(CO)C1O (stereo not drawn),0,1,-6,3,i
COc1cccc(N2CCN(C(C)C(=O)NC34CC5CC(CC(C5)C3)C4)CC2)c1 (stereo not drawn),0,-12,-6,4,+
CCc1cc2cc(C)cc(C)c2nc1SCC(=O)N1CCN(C(=O)c2ccco2)CC1,5,52*,-1,-3,i
CCc1nc2ccc(C(=O)N(C)C(C)C)cn2c1N(CC)Cc1cccc(Br)c1,.,.,.,.,i
CCOc1ccccc1NC(=O)CCc1nnc2ccc(N3CCC(C)CC3)nn12,0,69*,-2,-3,i
Cc1ccc(C2C(C#N)=C(N)SC(N)=C2C#N)cc1,39,-12,-68,41*,i
Nc1c(-c2ccsc2)cnc2ncnn12,1,31,2,-4,i
C#CCN(CC(=O)OCC)S(=O)(=O)CCNC1CC1,.,.,.,.,i
CC(C)OC(=O)c1ccc(N)cc1,-1,2,-15,-2,i
Cc1ccnc(NS(=O)(=O)c2ccc(NC(=O)CSc3nc(-c4ccccc4)cc(=O)[nH]3)cc2)n1,-5,-3,0,-9,i
COc1ccc(N(CC(=O)NC2CCCC2)C(=O)Cn2nnc(-c3ccc(F)cc3)n2)cc1OC,1,1,-1,-3,i
CCC(=O)N1CCCC(C)(C(=O)Nc2ccc3oc(CC)nc3c2)C1 (stereo not drawn),.,.,.,.,i
COCCN=C1N[C@@H](c2ccccc2)C(C(=O)OC)=C(C)N1Cc1ccccc1,6,-10,-8,0,i
O=[N+]([O-])c1ccc(NC(=S)NCc2ccc(F)cc2)cc1,8,67*,2,8,i
COc1cc(/C=C(\C#N)c2nc3ccc(C)cc3[nH]2)c([N+](=O)[O-])cc1OC,24,-70,-1,-1,i
COc1ccc(S(=O)(=O)N2CCN(C(=O)CCCN3C(=O)NC4(CCCC4)C3=O)CC2)cc1,-1,55*,2,9,i
O=c1cc(-c2ccccc2Cl)oc2ccc([N+](=O)[O-])c(O)c12,-2,-4,-4,-5,i
Cc1ccc(C)c(N2CCN(C(=O)CN3C(=S)NC(C)(C)CC3C)CC2)c1 (stereo not drawn),-1,8,6,31*,.
CCOC(=O)N1CCN(S(=O)(=O)c2cc(C)c(C)cc2C)CC1,0,-13,1,4,i
Cc1cc(Br)cn2c(CC(C)(C)C)c(C3CCCCC3)nc12,.,.,.,.,i
CCOc1cc(N(CC)CC)ccc1/C=C(/C#N)c1nc2ccccc2[nH]1,97*,-171,-173,106*,?
CCOC(=O)CSc1nc(N2CCOCC2)c2c(c1C#N)CC(C)(C)N(C)C2,196*,-112,-2,0,i
